# Compound activity from PubChem.
# GLP-1R agonist = qHTS of GLP-1 Receptor Agonists; Glucagon-like peptide 1 receptor (Homo sapiens), P43220; 380,000 compounds, 0.007% hits; HEK293 GLP-1R CRE-luciferase, luminescence, 4-6 h; cells express a hypersensitive GLP-1R form; Potency, µM (doses to about 45.6 µM), without a hit: top-dose activation, usual class: activators; also: potency is read from the fitted curve at half-maximal effect; % of control where 0% means no effect
# GLP1R cytotox = qHTS of GLP-1 Receptor Inverse Agonists: Cytotox Screen. HEK293 cAMP-luciferase reporter cells, luminescence, 24 h. 410,000 compounds, 0.13% hits. Potency, µM (titrated, usually from 38.3 µM), for inactives: top-dose activity change, negative = inhibition, usual class: inhibitors;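 also: loss of luciferase light is scored as toxicity; potency is read from the fitted curve at half-maximal effect; % is scaled to controls: 0 for no effect and ±100 for the full control effect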
#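 1536-well qHTS counterscreen of the MLSMR; 200 cells/uL, 12 h pre-incubation, 23 nL cpd, 24 h at 37 deg C 5% CO2, luciferase detection reagent, 12 min RT, luminescence. Inhibition = undesired.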
# GLP1R inv ag = qHTS of GLP-1 Receptor Inverse Agonists (Inhibition Mode); AID 624417, 2012; Glucagon-like peptide 1 receptor (Homo sapiens), P43220; HEK293 GLP-1R CRE-luciferase, luminescence, 24 h; GLP-1R form is constitutively active; Potency, µM (doses to about 38.3 µM), without a hit: at the top dose activity change, negative = inhibition, actives largely listed as inhibitors; 410,000 compounds, 1.6% hits; also: potency is read from the fitted curve at half-maximal effect; % is scaled to controls: 0 for no effect and ±100 for the full control effect; nearly all actives have a fitted effect of over 55% in size
#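 Constitutively active GLP-1R drives a cAMP-responsive luciferase in stably transfected HEK293 cells; test compounds are added after overnight (12 h) attachment and left 24 hr, and signal loss in luminescence marks inhibition.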
# GLS inh = qHTS for Inhibitors of Glutaminase (GLS). Glutaminase kidney isoform, mitochondrial (Homo sapiens), O94925. GLS enzymatic activity, qHTS titration. Potency, µM (doses to about 45.5 µM), inactives show at the highest dose activity change, negative = inhibition, hits mostly inhibitors. 410,000 compounds, 0.21% hits. AID 624170, 2012; also: potency is read from the fitted curve at half-maximal effect; % is scaled to controls: 0 for no effect and ±100 for the full control effect
#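 Compounds were pin-transferred onto hKGA, after which L-glutamine (1 mM solution) and a detection mix of glutamate oxidase, HRP and Amplex Red were added. Initial and 30 min RT fluorescence reads were collected.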
# hERG WT inh = qHTS for Inhibitors of KCHN2 3.1: Wildtype qHTS; U2OS, BacMam KCNH2, thallium flux FluxOr; active compounds read low; activity change, % at 1.84 µM; Voltage-gated inwardly rectifying potassium channel KCNH2 (Homo sapiens), Q12809; 340,000 compounds, 0.37% hits;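 active = maximum activity change below -70%; inconclusive = maximum activity change between -70% and -50%; inactive = maximum activity change above -50%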; also: % is scaled to controls: 0 for no effect and ±100 for the full control effect
# Target sequence (Q12809 whole entry, looked up): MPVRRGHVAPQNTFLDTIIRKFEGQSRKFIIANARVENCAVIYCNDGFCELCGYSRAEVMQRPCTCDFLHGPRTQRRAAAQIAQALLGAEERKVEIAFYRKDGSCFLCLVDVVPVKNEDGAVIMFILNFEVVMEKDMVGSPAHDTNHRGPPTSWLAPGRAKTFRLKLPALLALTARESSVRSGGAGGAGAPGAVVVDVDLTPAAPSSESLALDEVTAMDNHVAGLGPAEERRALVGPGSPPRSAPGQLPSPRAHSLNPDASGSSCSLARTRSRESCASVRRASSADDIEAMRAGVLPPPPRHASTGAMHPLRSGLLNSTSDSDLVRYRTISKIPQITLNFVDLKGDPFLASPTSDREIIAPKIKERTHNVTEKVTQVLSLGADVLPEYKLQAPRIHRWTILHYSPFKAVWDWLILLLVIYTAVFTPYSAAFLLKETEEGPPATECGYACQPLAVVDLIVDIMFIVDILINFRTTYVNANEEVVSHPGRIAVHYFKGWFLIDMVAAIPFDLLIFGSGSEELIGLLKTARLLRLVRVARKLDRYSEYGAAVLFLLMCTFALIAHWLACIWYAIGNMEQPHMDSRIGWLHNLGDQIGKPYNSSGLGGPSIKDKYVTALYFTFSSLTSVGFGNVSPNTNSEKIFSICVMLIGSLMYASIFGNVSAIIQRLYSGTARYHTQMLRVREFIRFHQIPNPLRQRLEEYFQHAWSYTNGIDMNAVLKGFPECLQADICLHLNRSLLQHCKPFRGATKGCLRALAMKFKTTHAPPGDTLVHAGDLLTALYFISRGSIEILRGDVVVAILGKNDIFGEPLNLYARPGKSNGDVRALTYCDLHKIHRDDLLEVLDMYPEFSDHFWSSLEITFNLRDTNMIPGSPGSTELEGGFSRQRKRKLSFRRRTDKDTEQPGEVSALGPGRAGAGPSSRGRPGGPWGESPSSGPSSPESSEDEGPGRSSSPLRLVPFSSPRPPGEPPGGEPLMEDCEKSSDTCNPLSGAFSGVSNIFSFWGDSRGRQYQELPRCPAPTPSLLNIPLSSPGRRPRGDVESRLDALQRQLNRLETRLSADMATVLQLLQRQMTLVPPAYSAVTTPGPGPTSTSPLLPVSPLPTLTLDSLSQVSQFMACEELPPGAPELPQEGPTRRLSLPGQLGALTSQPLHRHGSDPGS
#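 U2OS cells transduced with wild-type KCNH2 virus are loaded with FluxOr dye for 45 min, and thallium flux is measured in kinetic reads before and after stimulation buffer. Rate constants are normalized to DMSO controls.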
# KCNH2 3.1 block = qHTS for Inhibitors of KCHN2 3.1: Mutant qHTS; AID 720553, 2013; U2OS KCNH2 3.1, thallium flux FluxOr; active compounds read low; Potassium voltage-gated channel subfamily H member 2, brain isoform KCNH2 3.1 (human); activity change, % (tested at about 1.8 µM); 340,000 compounds, 0.95% hits;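 active = maximum activity change below -70%; inconclusive = maximum activity change from -70% to -50%; inactive = maximum activity change above -50%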;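 also: thallium influx rate constant from kinetic fluorescence after stimulation buffer; % is scaled to controls: 0 for no effect and ±100 for the full control effect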
#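 Thallium flux read-out: FluxOr dye with Red40 quencher in HBSS/HEPES, 45 min at RT. Rate constants from kinetic reads were normalized to positive and negative DMSO controls. Cells: U2OS virally expressing the 3.1 isoform.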
# An asterisk follows results filed as active; ? = inconclusive; / = not tested or not shown; ! = not active in a repeat; [ ] = another dose, or the depositor's remark. Only some compounds are listed: those with a hit (about 2.8% of all), similar ones and a draw of the others. Unless noted, calls follow the shape of the dose curve; as a rule, active = well fitted curve in the direction sought with a large enough effect; inconclusive = small, poorly fitted or top-dose-only effect, or another doubt; inactive = no such curve, though single readings can be large; an effect the other way counts as inactive or inconclusive.
SMILES,GLP-1R agonist,GLP1R cytotox,GLP1R inv ag,GLS inh,hERG WT inh,KCNH2 3.1 block
S=C(Nc1cccc(Cl)c1)NC1CCCCC1,8.4%,?,8.91µM*,-2.0%,-2.2,-4.0
O=C(NC1CC1)C1=C[C@H](c2ccc(Br)cc2)C[C@H](OCc2ccc(CO)cc2)O1,-4.2%,-6.1%,-26.5%,1.3%,0.2,-10.2
CCOC(=O)c1cnc(-n2nc(C)cc2C)nc1N(CC)CC,20.6%,2.82µM*,0.0%,10.0%,9.4,11.8
Cc1cc(OCCNCCO)cc(C)c1Cl,-0.2%,82.1%,8.91µM*,11.7%,-3.2,2.4
CN(C)CCn1c(=O)n(Cc2ccccc2)c(=O)c2c3c(sc21)CCCCC3,24.8%,8.0%,-22.8%,22.8%,29.5,8.0
COc1ccc(CCNC(=O)C2CCC(=O)N(CC3CCCCC3)C2)cc1 (configuration not stated),1.3%,-1.2%,-16.3%,7.3%,12.0,7.1
CCOC(=O)C1(CCOc2ccccc2)CCN(CCCn2cccn2)CC1,8.0%,-4.2%,?,-13.1%,-37.7,-87.9*
Cc1cc(C)c(C)c(S(=O)(=O)NCC(=O)NCC2CCCCC2)c1C,13.1%,17.3%,6.31µM*,7.1%,11.5,-5.2
O=C(CCCn1c(=O)c2sccc2n(CC(=O)NCc2ccco2)c1=O)NCc1ccco1,4.0%,-13.5%,0.9%,-11.4%,-3.0,9.9
CN1CCN(C(CNC(=O)C(=O)Nc2ccccc2)c2ccc3c(c2)OCO3)CC1 (configuration not stated),/,0.7%,-12.0%,7.8%,/,/
CCn1c(CNc2ccc(Cl)cc2)nnc1SCc1ccccc1,-12.8%,-3.9%,11.2µM*,12.6%,-10.5,-4.0
CN(C(=O)CSc1nc2ccccc2[nH]1)C1CCS(=O)(=O)C1 (configuration not stated),-5.8%,2.8%,6.3%,-1.1%,16.4,5.8
O=S(=O)(c1ccccc1)N1CCC(O)(CSc2ccc(Cl)cc2)CC1,-0.1%,10.0%,?,-10.8%,-4.3,-2.6
N#C/C(=N\Nc1ccc([N+](=O)[O-])cc1)C(=N)N1CCOCC1,-1.5%,?,39.7%,-8.6%,1.1,0.5
COc1ccc(N(CC(=O)NC(C)c2ccccc2)S(=O)(=O)c2c(C)noc2C)cc1 (configuration not stated),-1.8%,-13.5%,8.91µM*!,2.6%,-3.6,6.9
Cc1cccc(N2CCN(CC(O)COCc3cccs3)CC2)c1C (configuration not stated),2.0%,-13.1%,?,31.2%,-79.7*,-98.4*
COc1ccc(OCCn2cc(C(=O)c3ccco3)c3ccccc32)cc1,/,-27.2%,?,-9.9%,/,/
Cc1ccc(C(=O)OCC(=O)N2CCOCC2)cc1,6.1%,-3.6%,2.8%,0.0%,-1.6,?
Cc1ccc(-n2nc(CO)c(C(=O)NC(C)c3ccccc3)n2)cc1C (configuration not stated),/,10.9%,?,2.0%,/,/
CC1(C(=O)Nc2ccc3ccccc3c2)CCC(=O)N1CCOc1ccccc1 (configuration not stated),-2.9%,5.0%,?,1.9%,/,/
COc1ccc(S(=O)(=O)Nc2cc(Cl)ccc2OC)cc1,-1.5%,-25.7%,1.41µM*,10.9%,1.9,-0.7
COc1ccc(CNC(=O)COc2ccc(S(=O)(=O)N3CCCCC3)cc2Cl)cc1,-1.1%,14.7%,?,-2.8%,25.5,4.2
Cc1ccc(NC(=S)NCc2ccc(F)cc2)cc1,19.1%,?,?,0.0%,-2.3,-4.7
Cc1ccc(-n2cc(CNCCCn3cccn3)c(-c3cccc(C)c3)n2)cc1,7.2%,?,?,-16.5%,?,-81.3*
Cc1sc2ncnc(N3CCC(C(=O)Nc4cc(S(C)(=O)=O)ccc4Cl)CC3)c2c1C,7.0%,-10.2%,?,-5.0%,-8.8,1.0
SMILES,GLP-1R agonist,GLP1R cytotox,GLP1R inv ag,GLS inh,hERG WT inh,KCNH2 3.1 block
CCCCCCCN(CC)CCCC(O)c1ccc(NS(C)(=O)=O)cc1 (configuration not stated),8.2%,/,/,30.4%,/,/
CSc1ncccc1C(=O)NC1CC(C)(C)Cc2c1cnn2-c1ccccc1C (configuration not stated),-0.2%,11.9%,-10.2%,-0.7%,-3.4,9.0
CCOC(=O)c1sc2c(c1C)c(=O)n(Cc1ccccc1)c(=O)n2CCN(C)C,2.7%,0.4%,-26.3%,-6.8%,18.7,-109.4*
CCOc1ccc(CNC(=O)Cn2nc(C)c3sc4ccccc4c3c2=O)cc1,/,-1.5%,1.6%,3.6%,/,/
C=CC[C@H](CC(=O)N[C@H](CO)Cc1ccccc1)C(=O)N[C@@H](COC(=O)[C@@H](CC=C)Cc1ccc(F)cc1)Cc1c[nH]c2ccccc12,-3.7%,-2.3%,?,-1.0%,-5.6,-80.2*
CCNCc1nc2cc(Cl)ccc2c(=O)[nH]1,3.5%,?,10µM*,9.0%,8.3,-17.5
O=c1c2[nH]c3ccccc3c2ncn1CCC1=CCCCC1,-9.9%,7.4%,46.2%,11.6%,-3.3,14.7
Cc1cc(NC(=O)CC2CCCC2)ccc1Br,14.8%,-23.6%,8.91µM*,5.2%,-10.8,-26.9
COC(=O)C1=C(C(=O)OC)[C@@H]2N(Cc3ccccc3)c3ccccc3[C@@]23C[C@@H](C(=O)OC)N(C(=O)c2cc(C)oc2C)C3=N1,-3.3%,-2.6%,11.2µM*,-10.7%,-4.6,-1.8
CC(C)(C)c1ccc(OCCCC(=O)Nc2cccc(S(=O)(=O)N3CCOCC3)c2)cc1,-1.9%,-16.3%,7.94µM*,3.6%,17.7,-2.5
COc1ccc(-c2nc(C(=O)NCC3CCCO3)cc3c2[nH]c2ccccc23)cc1 (configuration not stated),-4.6%,?,10µM*,2.8%,1.4,-5.9
CC1CCCCN1C(=O)CSc1nc2ccccc2nc1Cc1ccccc1 (configuration not stated),/,-4.5%,?,-8.0%,/,/
CCOc1ccc(S(=O)(=O)n2nc(C)c(S(=O)(=O)N3CCCCCC3)c2C)cc1,0.4%,0.2%,7.7%,-8.5%,/,/
